From PubChem BioAssay (NCI)
Compounds without any hit were thinned out: in the full panel of roughly 83,000, 20% have a hit.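 Growth was measured after 48 h exposure to one concentration of compound in 96-well plates. Values under 10 count as active.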 Active and inactive are the calls of the source.

tested on: IGROV1 ovarian; test: NCI-60 one-dose screen, 48 h (100 = growth as untreated, 0 = no growth, -100 = all killed); settings: 10 µM

Structure (SMILES)	growth
COc1ccc(-c2c(N)c(=O)n(C)c3ccccc23)cc1	46.5% (inactive)
COc1ccc2c(c1)N=C(C(=O)O)/C2=C/c1sc(Nc2ccc(O)cc2)nc1O	74.6% (inactive)
CN(C)c1ccc(/C=C/c2nc3ccccc3c(=O)n2CC(=O)Nc2ccc(Cl)cc2)cc1	88.3% (inactive)
COc1ccccc1C(=O)NNC(=O)CSc1nc2c(c(=O)[nH]1)CCCC2	92.5% (inactive)
CN(C)c1nc(NCCNS(=O)(=O)c2ccc(C(=O)/C=C/c3ccccc3)cc2)nc(Nc2ccc(F)cc2)n1	8.78% (active)
CN(CCO)c1oc(-c2ccccc2)nc1[P+](c1ccccc1)(c1ccccc1)c1ccccc1	6.36% (active)
CCOC(=O)C1=C(N)N(c2ccccc2)C2=C(C(=O)CC(C)(C)C2)C1c1ccccc1OC (stereo unspecified)	96.9% (inactive)
CCOC(=O)C1=C(N)N(c2ccccc2)C2=C(C(=O)CC(C)(C)C2)C1c1ccc(Cl)cc1 (stereo unspecified)	59.5% (inactive)
Brc1ccc(N/N=C/c2c[nH]c3ccccc23)nc1	1.99% (active)
C=CCn1c(SCC(=O)Nc2ccc(C(=O)/C=C/c3ccccc3)cc2)nnc1-c1c[nH]c2ccccc12	42% (inactive)
C/C(=C\CSc1ccccc1C(=O)O)CCCC(C)CCCC(C)CCCC(C)C (stereo unspecified)	76.1% (inactive)
COc1cc2c(cc1OC)/C(=C\c1sc(Nc3ccc(O)cc3)nc1O)C(C(=O)O)=N2	34.3% (inactive)
COc1ccc(Nc2nc(N)n(Cc3cccc(Br)c3)n2)cc1	12% (inactive)
CC[C@]12C=CCN3CC[C@@]4(c5cc(C#CCNc6ccc(C)c(Nc7nccc(-c8cccnc8)n7)c6)c(OC)cc5N(C)[C@H]4[C@@](O)(C(=O)OC)[C@@H]1OC(C)=O)C32 (stereo partly specified)	60.7% (inactive)
O=S(=O)(Nc1ncccn1)c1ccc(-n2c(-c3ccc(Br)cc3)nc(-c3ccccc3)c2-c2ccccc2)cc1	51.6% (inactive)
Cc1ccc2nc(COc3ccc(C(=O)NNC(=S)NC(=O)c4ccccc4)cc3)[nH]c2c1	53.4% (inactive)
N#Cc1c(NC(=O)c2ccc(C(F)(F)F)c(Cl)c2)sc2c1CCC(=O)C2	-35.3% (active)
CN1CCN(c2ccc(C(=O)/C=C/c3cc(C(F)(F)F)ccc3Cl)cc2)CC1	-82.7% (active)
CN1CCN(Cc2ccc(C(=O)Nc3cccc(Nc4ccc5c(O)cccc5n4)c3)cc2C(F)(F)F)CC1	-54.6% (active)
CC(C)(C)c1ccc(NCc2cn(-c3ccc(C(=O)O)cc3)nc2-c2ccc(C#N)cc2)cc1	36.5% (inactive)
CCOc1ccc(/C=N/NC(=O)Cn2nc(Cc3ccc([N+](=O)[O-])cc3)c3onc(C)c3c2=O)cc1	27.6% (inactive)

tested on: OVCAR-3 ovarian; test: as above; settings: 10 µM

Structure (SMILES)	growth
N#Cc1ccc(-c2nn(-c3ccc(C(=O)O)cc3)cc2CNc2ccc(Oc3ccccc3)cc2)cc1	45.1% (inactive)
COc1cc2c(cc1OC)CN(CCCCOc1cc(O)c3c(=O)cc(-c4ccccc4)oc3c1)CC2	94.9% (inactive)
Cc1cc(=O)oc2cc(OCCCCOc3ccc(/C=C/C(=O)Nc4ccc(F)c(Cl)c4)cc3)ccc12	97.2% (inactive)
COc1ccc(CN2[C@@H](C(=O)NCc3ccc(C(=O)NO)cc3)Cc3c([nH]c4ccccc34)[C@@H]2C2CC2)cc1	10.5% (inactive)
COC(=O)c1c(C(=O)OC)c2n(c1C)[C@@H]([C@@H](C)[C@H]1CC[C@H]3[C@@H]4CCC5=CC(=O)CC[C@]5(C)[C@H]4CC[C@]13C)SC2	51.4% (inactive)
O=C1CCC(N2Cc3cc(CC(=O)Nc4ccc(N5CCCCC5)cc4)ccc3C2=O)C(=O)N1 (stereo unspecified)	53.9% (inactive)
Cn1cc(-c2cc(N)n3nc(-c4c[nH]c5ccc(Br)cc45)cc3n2)c2cc(Br)cnc21	-90.4% (active)
COc1ccc(C(=O)CSc2nnc(-c3c[nH]c4ccccc34)n2-c2ccccc2)cc1	53.6% (inactive)
CC(C)C1=C[C@@]23CC[C@@H]4[C@](C)(CCC[C@]4(C)C(=O)NCc4ccccc4)[C@H]2C[C@@H]1[C@H]1C(=O)CCC(=O)[C@H]13	86.9% (inactive)
Nc1nc(Nc2ccccc2)nn1Cc1c(Cl)cccc1Cl	54.6% (inactive)
Cc1ccc2nc(COc3ccc(C(=O)NNC(=S)NCCc4ccccc4)cc3)[nH]c2c1	105% (inactive)
COc1cc2c3c(n(CCCn4ccnc4)c(=O)c2cc1OC)-c1nc2c(cc1C3=O)OCO2	48.5% (inactive)
Cc1ccc(/C(N)=N/c2sc(-c3ccccc3)nc2-c2ccccc2)cc1	84.7% (inactive)
Cc1cccc(NC(=O)CSc2nc3ccc(F)cc3c(=O)n2-c2ccc(Cl)cc2)c1C	93.9% (inactive)
CCCn1c(=O)c2[nH]c(-c3ccc(OCc4nc5ccc(C)cc5[nH]4)cc3)nc2n(CCC)c1=O	18.2% (inactive)
O=S(=O)(Nc1ncccn1)c1ccc(-n2c(-c3ccccc3)nc(-c3ccccc3)c2-c2ccccc2)cc1	113% (inactive)
Cc1ccc(C(=O)NNC(=O)CSc2nc3ccccc3c(=O)[nH]2)cc1	103% (inactive)
COc1cc(OC(F)(F)F)ccc1C(=O)Nc1sc2c(c1C#N)CCC(=O)C2	112% (inactive)
COc1ccc(C(=O)Nc2sc3c(c2C#N)CCC(=O)C3)cc1C(F)(F)F	-6.94% (active)
COc1ccc(-c2c(N)c(=O)n(C)c3ccccc23)cc1	51.5% (inactive)

Structure (SMILES)	growth
COc1ccc2c(c1)N=C(C(=O)O)/C2=C/c1sc(Nc2ccc(O)cc2)nc1O	72.9% (inactive)
CN(C)c1ccc(/C=C/c2nc3ccccc3c(=O)n2CC(=O)Nc2ccc(Cl)cc2)cc1	42.2% (inactive)
COc1ccccc1C(=O)NNC(=O)CSc1nc2c(c(=O)[nH]1)CCCC2	102% (inactive)
CN(C)c1nc(NCCNS(=O)(=O)c2ccc(C(=O)/C=C/c3ccccc3)cc2)nc(Nc2ccc(F)cc2)n1	-42.2% (active)
CN(CCO)c1oc(-c2ccccc2)nc1[P+](c1ccccc1)(c1ccccc1)c1ccccc1	-0.969% (active)
CCOC(=O)C1=C(N)N(c2ccccc2)C2=C(C(=O)CC(C)(C)C2)C1c1ccccc1OC (stereo unspecified)	112% (inactive)
CCOC(=O)C1=C(N)N(c2ccccc2)C2=C(C(=O)CC(C)(C)C2)C1c1ccc(Cl)cc1 (stereo unspecified)	51.6% (inactive)
Brc1ccc(N/N=C/c2c[nH]c3ccccc23)nc1	19.5% (inactive)
C=CCn1c(SCC(=O)Nc2ccc(C(=O)/C=C/c3ccccc3)cc2)nnc1-c1c[nH]c2ccccc12	41.4% (inactive)
C/C(=C\CSc1ccccc1C(=O)O)CCCC(C)CCCC(C)CCCC(C)C (stereo unspecified)	74.4% (inactive)
COc1cc2c(cc1OC)/C(=C\c1sc(Nc3ccc(O)cc3)nc1O)C(C(=O)O)=N2	3.64% (active)
COc1ccc(Nc2nc(N)n(Cc3cccc(Br)c3)n2)cc1	19.6% (inactive)
CC[C@]12C=CCN3CC[C@@]4(c5cc(C#CCNc6ccc(C)c(Nc7nccc(-c8cccnc8)n7)c6)c(OC)cc5N(C)[C@H]4[C@@](O)(C(=O)OC)[C@@H]1OC(C)=O)C32 (stereo partly specified)	48.1% (inactive)
O=S(=O)(Nc1ncccn1)c1ccc(-n2c(-c3ccc(Br)cc3)nc(-c3ccccc3)c2-c2ccccc2)cc1	48.2% (inactive)
Cc1ccc2nc(COc3ccc(C(=O)NNC(=S)NC(=O)c4ccccc4)cc3)[nH]c2c1	58.2% (inactive)
N#Cc1c(NC(=O)c2ccc(C(F)(F)F)c(Cl)c2)sc2c1CCC(=O)C2	-57% (active)
CN1CCN(c2ccc(C(=O)/C=C/c3cc(C(F)(F)F)ccc3Cl)cc2)CC1	-37.7% (active)
CN1CCN(Cc2ccc(C(=O)Nc3cccc(Nc4ccc5c(O)cccc5n4)c3)cc2C(F)(F)F)CC1	-23% (active)
CC(C)(C)c1ccc(NCc2cn(-c3ccc(C(=O)O)cc3)nc2-c2ccc(C#N)cc2)cc1	19.7% (inactive)
CCOc1ccc(/C=N/NC(=O)Cn2nc(Cc3ccc([N+](=O)[O-])cc3)c3onc(C)c3c2=O)cc1	-37.5% (active)
